According to ChEMBL document CHEMBL4888484, “Replenishing the malaria drug discovery pipeline: Screening and hit evaluation of the MMV Hit Generation Library 1 (HGL1) against asexual blood stage Plasmodium falciparum ,using a nano luciferase reporter read-out” (2022):
In all, about 150,000 compounds went through this assay and about 540 (0.36%) showed an effect of 50% or more. Only a selection was taken, and strong results are over-represented in it overall.

Test system: Plasmodium falciparum
Test: Primary screen in NF54 nanoGlo assay, in single point, at 2uM, 72h; a lower Z score goes with more inhibition
Type: functional, Erythrocyte
Conditions: timepoint 72 hour

Row | SMILES | % Inhibition [%] | Z score
1 | CN1CCN(c2nc3c(c(Oc4cccc(F)c4)n2)CN(S(=O)(=O)c2cccc(Cl)c2)CC3)CC1 | -5 | 0.66
2 | Cc1cnc(C2CCOCC2)n1CC1CCN(C(=O)c2cccs2)CC1 | -4 | 0.55
3 | Cc1nn(C)c(Cl)c1NC(=O)OCc1ccc(F)cc1 | 54 | -1.24
4 | CC1(C)OCc2cc(CNc3ccc4oc(=O)[nH]c4c3)ccc2O1 | 96 | -13.84
5 | CN1CC[C@@]2(CCC1=O)CN(c1ccnc3ccc(Cl)cc13)CCN2C | -4 | 0.66
6 | COc1cccc(-c2nsc(C(=O)NCc3cccs3)c2N)c1 | 18 | -2.8
7 | CC(C)CNC(=O)c1[nH]cnc1C(=O)N1CCC(Cc2ccccc2)CC1 | 31 | -3.65
8 | CC(=O)C(=CNc1ncc(C(F)(F)F)cc1Cl)C(C)=O | -6 | 1.17
9 | Cc1ccnc(Nc2ccc(N3CCNCC3)nn2)c1 | 56 | -6.55
10 | CC(=O)Nc1ccc2nc(N3CCC(C(=O)NC4CC4)CC3)cc(C)c2c1 | 8 | -1.23
11 | CO[C@@H](C)C(=O)N(Cc1ncc[nH]1)c1cncc(Br)c1 | 2 | -0.29
12 | COc1ccc(OC)c(-n2c(-c3ccccc3)cc(C(=O)N3CCN(Cc4ccccc4)CC3)c2C)c1 | -8 | 1.09
13 | C[C@H]1CN=C2C=C(N3CCN(C(=O)Nc4ccccc4C(F)(F)F)CC3)N=CN21 | -11 | 1.77
14 | Cc1ccc(C(=O)N2CCCC(C(=O)N3CCCC(c4nnc5ccccn45)C3)C2)cc1 (centres undefined) | -7 | 1.13
15 | Cc1cc(N)n(-c2ccc(-c3noc(-c4cc(C(C)C)on4)n3)cc2)n1 | 15 | -3.24
16 | Cc1nn(C(C)(C)C)c2nc(C3CC3)cc(C(=O)N(C)c3ccccc3)c12 | 55 | -8.04
17 | CC[C@@H](C(=O)Nc1cc(C)nn1-c1nc2c(c(=O)[nH]1)CCC2)c1ccccc1 | 17 | -3.37
18 | COc1ccc(-c2cc3n(n2)C[C@@](C)(C(=O)NCc2ccccc2)N(Cc2ccc4c(c2)OCO4)C3=O)cc1 | 52 | -8.23
19 | CC(=O)Nc1ncc(Br)cc1C | 33 | -0.41
20 | COc1ccc(-c2c(-c3cccc(OC)c3)[nH]c3c2c(=O)[nH]c(=O)n3C)cc1 | 90 | -8.97
21 | Cc1ccsc1-c1nccn1CCNC(=O)c1ccc(F)cc1 | -3 | 0.58

Row | SMILES | % Inhibition [%] | Z score
22 | CC(C)[C@H](NC(=O)c1cc(O)ccn1)C(=O)NC1CCCCC1 | -5 | 0.48
23 | c1cc(-c2ccc(N3CCNCC3)nn2)ccn1 | 5 | -1.03
24 | Cc1cc(NC(=O)Cc2ccc(-c3ccccc3)cc2)n(-c2nc3c(c(=O)[nH]2)CCC3)n1 | -4 | 0.86
25 | C=CCOC1CCN(C(=O)CCN2CCOC2=O)CC1 | -4 | 0.57
26 | c1ccc(CC2(c3nc(-c4cnccn4)no3)CCC2)cc1 | 13 | -2.33
27 | CC(C)Cc1noc(CNC(=O)c2nn(C)cc2Cl)n1 | -7 | 1.19
28 | CCCN1CCN(CCCNC(=O)c2cc3cc(S(=O)(=O)N(C)C)ccc3n2CC)CC1 | -15 | 2.13
29 | CNC(=O)c1ccc(OC)c(-c2ccc(NCCN3CCOCC3)nc2)c1 | -7 | 1.05
30 | CS(=O)(=O)N1C[C@H]2CC[C@@H](C1)N(C(=O)c1ccc3[nH]nnc3c1)C2 | -7 | 1.17
31 | CC1CCN(c2nccnc2Oc2ccc(C(=O)N3CCN(c4ccccc4Cl)CC3)cc2)CC1 | 11 | -1.7
32 | Cc1ccn(C2CCN(C(=O)C(C)(C)c3c[nH]cn3)CC2)n1 | -6 | 1.19
33 | CC1CCCN(C(=O)C2CCC2)C1CN (centres undefined) | -3 | 0.43
34 | CCc1noc(CCNC(=O)Nc2cc(C)nn2C2CCCCC2)n1 | -3 | 0.5
35 | O=C(CCn1nc2ccccn2c1=O)Nc1cnccc1Nc1ccc(F)cc1 | -25 | 4.76
36 | Cn1c(C(=O)Nc2cc(F)ccc2NC(=O)c2ccccn2)cc(Cl)c1Cl | -27 | 2.71
37 | CC(C)C(=O)N1CCN(c2ccc(Br)cc2)C(=O)[C@@H]1C | -12 | 1.14
38 | Cc1cc(C)c(S(=O)(=O)N2CC[C@H](n3cccn3)C2)s1 | -1 | 0.1
39 | CC[C@@H](COc1ccccc1)NC(=O)CC1CCNCC1 | 9 | -1.66
40 | COc1ccc(-n2c(CN3CCCC3)n[nH]c2=O)c(C)c1 | -9 | 0.87
41 | CCC(=O)N1c2ncnn2C(c2ccc(C)cc2)CC1c1ccccc1 (centres undefined) | 3 | -0.41
42 | COc1ccc(-c2nc3c(cnn3C3CCN(C)CC3)[nH]2)cn1 | -7 | 0.9

Row | SMILES | % Inhibition [%] | Z score
43 | c1ccn2cc(Cc3nc(C4CC4)cs3)nc2c1 | 5 | -0.54
44 | C[n+]1cnc(-c2ccccc2)cc1-c1ccccc1 | 1 | -0.07
45 | COCCN(CCOC)C(=O)c1cnn(C)c1 | -6 | 0.88
46 | C[C@@]1(C(=O)NCc2ccccc2)Cn2nc(-c3ccccc3)cc2C(=O)N1C1CC1 | 9 | -1.39
47 | COCCN1CCC(CN(Cc2ccncc2)Cc2nc3ccc(F)cc3[nH]2)CC1 | 0 | 0.04
48 | CCCN1CCC(NCc2ccc(-c3cccc(Cl)c3Cl)o2)CC1 | 55 | -11.87
49 | Cc1cc(NCc2csc(N(C)C)n2)nc(Nc2cccc(O)c2)n1 | -3 | 0.61
50 | CCN1CCOC(C(=O)N2CCCC(COc3ccccc3)C2)C1 (centres undefined) | -11 | 1.91
51 | COc1ccc(-c2nn3c(N4CCN(CC=Cc5ccccc5)CC4)cc(C)nc3c2C)cc1OC | 72 | -3.65
52 | O=C(CCc1ccccc1)N[C@H]1CC[C@H](Oc2ncc(F)cn2)CC1 | -10 | 1.77
53 | NC(=O)NCCC[C@@H]1NC(=O)[C@H](Cc2ccccc2)NC1=O | -12 | 1.78
54 | Cc1oc(-c2ccn[nH]2)cc1S(=O)(=O)Nc1ccc(F)c(Cl)c1 | 37 | -0.01
55 | O=C1CNC(C(=O)N2CCC[C@H]2c2ccncc2)=NN1c1ccccc1 | 3 | -0.62
56 | COc1cc(C(=O)Nc2nc(C)nn2C)ccc1Cl | -9 | 1.22
57 | CC(C)c1nc(O)cc(CN2CCCCC2)n1 | 33 | 1.16
58 | COc1ccc(Cl)cc1C(=O)N[C@H]1CCc2nn(C)c(=O)cc2C1 | -18 | 3.11
59 | O=C(NCCc1cn2c(n1)CCCC2)c1cccnc1 | -1 | 0.23
60 | CCCc1nc2ncnn2c(O)c1NC(=O)Nc1ccccc1Br | 2 | -0.44
61 | C[C@H](NCc1ccccc1CN1CCOCC1)C(=O)Nc1cccc2ccccc12 | -7 | 1.29
62 | Cc1oc(-c2ccn[nH]2)cc1S(=O)(=O)Nc1cccc(Cl)c1 | 59 | -0.35
63 | c1ccc([C@@H]2CN(C3CC3)CC3(CCN(Cc4ccccn4)CC3)C2)cc1 | -10 | 1.74

Row | SMILES | % Inhibition [%] | Z score
64 | CC1CC(C(=O)NCCCn2cn[nH]c2=O)CC(C)(C)C1 (centres undefined) | 0 | 0.05
65 | Cc1nn(C)c2nc3c(c(N)c12)C(=O)C[C@@H](c1ccccc1)C3 | -14 | 1.9
66 | CCN1CCN(CCN2CC3(CCN(Cc4ccccc4C#N)CC3)OC2=O)CC1 | 2 | -0.49
67 | CCN(CC)c1ccc(C(=O)Nc2ccc3nc(N4CCCC4)cc(C)c3c2)cc1 | 73 | -6.69
68 | CCn1nnc2cc(C(=O)N3CCN(C(c4ccccc4)c4ccccc4)CC3)ccc21 | 32 | -3.63
69 | C[C@@H](C(=O)NC(C)(C)c1noc(C(N)=O)n1)c1ccccc1 | 2 | -0.23
70 | O=c1[nH]c(=O)n(CCS(=O)(=O)c2ccccc2)cc1Cl | -11 | 1.09
71 | COc1ccccc1-c1cc2nc(C)cc(N3CCN(CCO)CC3)n2n1 | -14 | 1.98
72 | CCC[N+]1(CC#C[C@@](O)(c2ccccc2)C(C)(CC)CC)CCCCC1 | 54 | -8.65
73 | CCOc1cccc(-c2ccc3nc(-c4cccc(OC)c4)c(CCC(=O)NCCN4CCCC4)n3c2)c1 | 59 | -11.14
74 | CC(C)(C)OC(=O)N1CC(OC(=O)CC2(CS(C)(=O)=O)CC2)C1 | -13 | 1.78
75 | O=C(CCCc1ccccc1)Nc1cc(C2CC2)nn1-c1nc(-c2ccccc2)cc(=O)[nH]1 | 54 | -8.76
76 | CC(C)N(Cc1ccccc1)C(=O)Cc1csc(-c2cccnc2)n1 | -7 | 0.9
77 | CN(Cc1cc2cc(F)ccc2[nH]1)Cc1ccnn1C | -9 | 1.38
78 | Cc1ccc(CC[C@H]2Nc3ccccc3C(c3ccccc3)(c3ccccc3)O2)o1 | 81 | -13.4
79 | O=C(CCc1ccc(Cl)c(C(F)(F)F)c1)N1CC[C@H](N2CCc3ccccc3C2)C1 | 50 | -7.74
80 | Cc1cc(C)nc(-c2cccc(C(=O)NC[C@H]3CCOC3)c2)n1 | -2 | 0.19
81 | O=C1CC(C(=O)N2CCCC2c2ccncc2)CN1c1ccccc1 (centres undefined) | -8 | 1.05
82 | O=C(NC1CC1c1ccc(F)cc1)N1CCN(c2ccccc2O)CC1 (centres undefined) | -7 | 1.5
